697 NFkB inh: lowers PMA/ionomycin-induced NF-kB signal in 697 B cells. 697 B-cell NF-kB luciferase reporter, 16 h. inhibition, % at 4 µM. actives 0.33% (n = 330,000). AID 435022; in the data active = inhibition above about 35%
Mdm2 MdmX PPI: inhibitors of human Mdm2/MdmX interaction; actives 3% (n = 330,000); inhibition, % at 8 µM; O15151+Q00987; AID 485346; SaOS-2 split-luciferase Mdm2/MdmX complementation, luminescence;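 active = inhibition of at least 50% at 8 µM in the primary screen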
Target sequence (O15151 whole entry, looked up): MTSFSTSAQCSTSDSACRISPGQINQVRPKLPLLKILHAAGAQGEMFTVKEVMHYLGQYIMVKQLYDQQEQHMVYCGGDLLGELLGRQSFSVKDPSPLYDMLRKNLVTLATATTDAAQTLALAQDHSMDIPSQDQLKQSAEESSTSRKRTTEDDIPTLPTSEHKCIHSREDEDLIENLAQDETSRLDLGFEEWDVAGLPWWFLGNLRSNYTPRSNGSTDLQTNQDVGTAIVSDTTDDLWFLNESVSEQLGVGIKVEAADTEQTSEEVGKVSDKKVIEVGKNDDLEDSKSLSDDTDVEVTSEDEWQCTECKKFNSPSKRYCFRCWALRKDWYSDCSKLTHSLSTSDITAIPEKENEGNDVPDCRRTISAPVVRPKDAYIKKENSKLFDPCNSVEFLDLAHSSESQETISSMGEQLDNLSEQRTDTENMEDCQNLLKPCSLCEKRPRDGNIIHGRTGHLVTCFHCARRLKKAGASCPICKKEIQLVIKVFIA
Target sequence (Q00987 whole entry, looked up): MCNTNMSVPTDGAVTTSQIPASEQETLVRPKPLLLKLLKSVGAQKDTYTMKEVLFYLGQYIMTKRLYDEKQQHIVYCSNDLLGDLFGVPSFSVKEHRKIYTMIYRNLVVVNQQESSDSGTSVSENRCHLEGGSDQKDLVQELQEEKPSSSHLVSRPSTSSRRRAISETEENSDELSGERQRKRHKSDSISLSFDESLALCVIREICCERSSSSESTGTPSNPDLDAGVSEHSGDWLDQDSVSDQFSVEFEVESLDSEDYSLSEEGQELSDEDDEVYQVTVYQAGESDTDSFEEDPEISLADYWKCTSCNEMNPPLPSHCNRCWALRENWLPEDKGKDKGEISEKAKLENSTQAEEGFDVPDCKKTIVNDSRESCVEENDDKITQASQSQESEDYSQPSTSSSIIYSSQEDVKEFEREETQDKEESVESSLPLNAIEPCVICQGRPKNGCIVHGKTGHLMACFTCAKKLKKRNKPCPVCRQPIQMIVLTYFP
KLF5 inhibitor: suppresses KLF5 promoter-driven expression. actives 0.23% (n = 290,000). inhibition, % at 5 µM. DLD-1 KLF5 promoter-luciferase reporter, luminescence;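 active = inhibition above a per-plate limit of that plate's mean compound inhibition plus 3 SD, cut at about 60% in these data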;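 note: 0% = DMSO wells and 100% = LY294002 at 200 µM; higher means less KLF5 promoter-driven luciferase light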
Gli-Sufu block: blocks Gli-Sufu signaling in a luciferase reporter. Sufu-KO-LIGHT fibroblasts, Gli luciferase reporter luminescence. inhibition, % at 5 µM. actives 0.74% (n = 340,000). AID 588413;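 active = inhibition above about 55%, limit read from the data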;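 note: 0% = DMSO-treated cells and 100% = wells with medium but no cells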
aSyn UTR inh: MLPCN primary screen, SNCA 5' untranslated region; alpha-synuclein 5'UTR reporter, inhibitor activity; inhibition, % (tested at 7.5 µM); actives 0.82% (n = 300,000); AID 1813; in the data active = inhibition above about 60%;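 note: H4 neuroglioblastoma cells stably carrying SNCA 5'UTR luciferase fusion; 0% = DMSO wells and 100% = positive control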
Jurkat NFkB inh: lowers PMA/ionomycin-induced NF-kB signal in Jurkat cells. PMA/ionomycin-induced NF-kB luciferase reporter, luminescence. inhibition, % at 4 µM. actives 0.53% (n = 330,000); in the data active = inhibition above about 50%
Gli antag conf: confirmation of Gli-SUFU pathway antagonists. shares compounds with Gli-Sufu block. Sufu-KO-LIGHT cells, Gli luciferase reporter, luminescence. inhibition, % at 5 µM. actives 40% (n = 2,500). AID 602428;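 active = mean inhibition at 5 µM reaching about 45%, limit read from the data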;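 note: plate controls were DMSO-treated cells for no effect and wells lacking cells for full effect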
Gli cytotox: cytotoxic in Gli-SUFU antagonist counter-screen. Sufu-KO-LIGHT cells cytotoxicity, ATP luminescence. cytotoxicity, % at 5 µM. AID 651994. actives 32% (n = 2,500). shares compounds with Gli-Sufu block;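 active = mean cytotoxicity at 5 µM above about 25%, limit read from the data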;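 note: cells exposed to compound overnight for roughly 16 to 18 hours; plate controls were DMSO wells with cells for no effect and medium without cells for full effect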
Wnt3a cs: inhibits Wnt3a reporter, counter-screen for Gli-SUFU antagonists | actives 20% (n = 2,500) | inhibition, % at 6.25 µM | shares compounds with Gli-Sufu block | Wnt-LIGHT cells, Wnt3a-driven luciferase reporter, luminescence;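 active = mean inhibition above about 25%, limit read from the data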
Active calls of the source: *; · = not tested or not shown. A selection: hits, their analogues and other compounds. The true share with any hit is near 4.1%.

SMILES | 697 NFkB inh | Mdm2 MdmX PPI | KLF5 inhibitor | Gli-Sufu block | aSyn UTR inh | Jurkat NFkB inh | Gli antag conf | Gli cytotox | Wnt3a cs
Cc1nn(-c2ccc(NC(=O)c3ccncc3)cc2)c(C)c1Cl | -3.2 | 26.8 | -30.4 | 56.4* | 55.9 | 45.8 | 45.4* | 15.5 | 24.1
COc1ccc2c(C)cc(SCC(=O)c3ccc4c(c3)OCO4)nc2c1 | -4.2 | -8.9 | -5.8 | 63.5* | -24.3 | -17.2 | 27.4 | 14.1 | 5.4
C=CCCN(C(CC(C)C)C(=O)OC)S(=O)(=O)c1ccccc1Br (centres undefined) | 8.6 | 8.7 | · | 7.5 | -4.8 | 14.2 | · | · | ·
CCc1cccc(CC)c1NC(=S)/C(=C(\[O-])c1ccc(Cl)s1)[n+]1ccccc1 | 7.2 | 8.6 | -4.2 | 53.0 | -27.0 | -1.4 | 25.3 | 17.9 | -4.2
COc1ccccc1N(C)S(=O)(=O)c1ccc(C(=O)NCc2ccccc2CN2CCCC2)cc1 | · | · | · | 52.4 | · | · | 33.8 | 16.9 | -33.5
CCN(CC)Cc1cc2ccccc2c2c1COC2 | 24.0 | 11.8 | -34.6 | 94.4* | 11.7 | 15.3 | 13.0 | 8.1 | -16.3
Cn1ccc2ccc(C3=CC(=O)C[C@H](c4ccc(F)cc4)C3)cc21 | -19.8 | 1.6 | · | -5.0 | · | -4.5 | · | · | ·
Cc1ccc(C)[n+](CC(=O)c2ccc(-c3ccccc3)cc2)c1 | -8.7 | -8.9 | -19.8 | 55.5* | -11.6 | 19.3 | 35.9 | 15.8 | -21.1
CC(OC(=O)CCN=C1NS(=O)(=O)c2ccccc21)C(=O)Nc1ccc(F)c(F)c1F (centres undefined) | -2.4 | 13.4 | · | -12.4 | -0.6 | -9.3 | · | · | ·
CC(C)CCOC(=O)C[N+](C)(C)CCOC1CC2CCC1(C)C2(C)C (centres undefined) | 2.5 | 23.5 | -26.2 | 77.3* | -8.6 | -0.7 | 72.7* | 23.2 | 23.2
Cc1ccc(CC(=O)NNC(=O)c2cccs2)cc1C | 7.2 | -15.0 | · | 1.3 | · | 14.5 | · | · | ·
COc1ccccc1N1C(C)=CC(=C(C#N)c2nc3ccccc3s2)C=C1C | -34.5 | 37.2 | 0.0 | 53.1 | 4.8 | -3.6 | 53.5* | 10.9 | 38.1*
COc1ccc(C(=O)NCc2nnc(SCC(=O)Nc3cc(OC)ccc3OC)o2)cc1 | -14.2 | 11.5 | -15.7 | 52.1 | -5.4 | 5.8 | 13.7 | 1.9 | 6.2
CCN(CC)S(=O)(=O)c1ccc(NC(=O)Cn2c(=O)oc3ccccc32)cc1 | 7.4 | 17.4 | -29.6 | 31.2 | 9.4 | 3.9 | · | · | ·
CCCNc1nc2c(c(=O)n(C)c(=O)n2C)n1Cc1cccc(C)c1 | -9.0 | 25.7 | -30.2 | 64.9* | -12.8 | 28.5 | 59.1* | 19.6 | 31.1*
Cc1cc(/C=C2/SC(=S)N(c3ccc([N+](=O)[O-])cc3)C2=O)c(C)n1-c1cccnc1 | 22.2 | 32.1 | 0.2 | 80.8* | 8.3 | 45.4 | 82.3* | 20.2 | -8.4
O=C(Nc1nc(-c2cccs2)cs1)c1cccc(S(=O)(=O)N2CCCCCC2)c1 | -30.8 | 1.3 | -11.9 | 61.1* | 3.4 | -17.5 | 57.6* | -5.4 | -81.1
Cc1ccc2[nH]c3c(N4CCN(Cc5ccccc5)CC4)ncnc3c2c1 | 22.4 | 39.1 | -15.9 | 53.4 | -20.2 | 15.4 | 53.4* | 37.3* | -5.2
CC(C)CN(CC(C)C)c1nc(N)c(C#N)c(CC#N)c1C#N | -17.1 | 10.6 | -42.5 | 88.8* | 34.2 | 20.8 | 18.2 | 10.3 | 13.4
CCC(=O)N1CCN(c2ccnc3cc(Cl)ccc23)CC1 | 13.6 | 5.2 | 12.9 | 13.8 | -4.1 | 10.7 | · | · | ·
COc1ccc(N2CCn3c2nc2c3c(=O)n(CCCc3ccccc3)c(=O)n2C)c(OC)c1 | -31.6 | 30.4 | -32.5 | 51.5 | 32.4 | 49.3 | 54.7* | 34.8* | 5.2
O=C(O)C1C2C=CC(C2)C1C(=O)Nc1ccc2c(c1)OCCO2 (centres undefined) | -30.9 | 6.3 | -4.4 | 59.9* | -5.2 | 21.5 | 16.2 | 19.7 | 54.4*
CCCC(=O)Nc1sc(C)c(C)c1C#N | 9.8 | -19.3 | -90.9 | 20.3 | -23.6 | 1.4 | · | · | ·
CCc1cc(C(=O)NC2CCCN(Cc3ccccc3F)C2)n(C)n1 (centres undefined) | -31.6 | 24.4 | -20.4 | 65.4* | -10.9 | 30.4 | 45.0 | 14.7 | 5.2
CN(CC(=O)Nc1ccc(F)cc1)C(=O)CCc1nc2sc3c(c2c(=O)[nH]1)CCCC3 | -5.1 | 14.2 | · | 8.5 | -1.4 | -7.0 | · | · | ·
SMILES | 697 NFkB inh | Mdm2 MdmX PPI | KLF5 inhibitor | Gli-Sufu block | aSyn UTR inh | Jurkat NFkB inh | Gli antag conf | Gli cytotox | Wnt3a cs
COc1ccccc1N=c1oc2cc(O)ccc2cc1C(N)=O | -37.6 | 24.3 | -56.9 | 4.2 | -73.8 | 2.1 | · | · | ·
Cn1ccc(C(=O)N/N=C/c2c[nH]c3ccccc23)n1 | 2.4 | -11.3 | -54.3 | 97.2* | -49.4 | -19.0 | 6.2 | 20.1 | -49.9
Cc1ccc2c(c1)[nH]c1c(N3CCN(Cc4ccccc4)CC3)ncnc12 | 11.1 | 21.9 | -3.8 | 68.2* | -20.5 | 28.0 | 62.6* | 30.1* | 6.6
CCSc1nc(-c2ccccc2)c2cc(Cl)ccc2n1 | 2.0 | 21.1 | 19.7 | -2.0 | 23.9 | 0.5 | · | · | ·
O=c1cc(-c2ccccc2Cl)oc2cc(O)cc(O)c12 | -26.2 | 16.8 | -0.4 | -14.1 | -58.2 | -11.6 | · | · | ·
O=c1c2cccnc2[nH]c(=S)n1CCCN1CCN(c2ccccc2F)CC1 | -54.9 | 33.3 | -24.8 | 33.5 | 32.0 | -11.1 | · | · | ·
CCOC(=O)Cn1c(Br)nc2c1c(=O)[nH]c(=O)n2C | 5.4 | 4.1 | -33.0 | 98.8* | 0.1 | -9.0 | 11.5 | 7.4 | -15.2
O=C1N(c2cccc3ccccc23)C(c2ccccc2)N2CCCN12 (centres undefined) | -4.1 | 8.3 | 14.4 | 81.3* | 4.6 | -11.9 | 14.4 | 4.7 | -10.1
Cc1cc(C)nc(CCNC(=O)CC2C(=O)NCCN2Cc2ccccc2)n1 (centres undefined) | -6.7 | 2.9 | 3.3 | 52.4 | -3.9 | 4.0 | 21.4 | -4.5 | 2.4
O=C(CN1C(=O)NC2(CCCC2)C1=O)Nc1ccc(Cl)cc1F | -0.2 | -11.1 | -13.1 | 29.0 | 6.2 | -3.4 | · | · | ·
c1ccc2c(-c3[nH]ncc3CNCCCn3ncc4ccccc43)cccc2c1 | 7.3 | 21.0 | 1.0 | 58.5* | -6.0 | 7.7 | 23.0 | 8.5 | -9.9
Nc1[nH]n2c(=O)cc(-c3ccccc3)nc2c1N=Nc1ccc(S(N)(=O)=O)cc1 | 22.2 | 19.3 | -35.8 | -3.1 | 11.1 | 3.1 | · | · | ·
Cc1ccc(CNC(=O)c2ccc(N3CCC4(CC3)CC(c3ccccc3)=NO4)c(NC(=O)c3ccc(Cl)c([N+](=O)[O-])c3)c2)cc1 | 14.2 | 1.6 | · | -12.0 | 16.2 | 14.1 | · | · | ·
CCOc1ccc(C(=O)C(C)OC(=O)c2nc(Cl)ccc2Cl)cc1 (centres undefined) | 9.3 | 16.2 | · | -24.9 | -3.4 | 5.2 | · | · | ·
Cc1noc(C)c1S(=O)(=O)NCc1ccc(CN(C)C)cc1 | 12.5 | 20.5 | · | -20.3 | · | -1.1 | · | · | ·

Bioassay records: PubChem, several laboratories
